In PubChem BioAssay (NCI):
Several values for one entry are separate records, joined by “and”; a condition that tells them apart may be missing. Equal entries are not always repeated. Compounds without any hit were thinned out: in the full panel of roughly 83,000, 20% have a hit.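 Interpretation: 100, growth as untreated; towards 0, rising growth inhibition; 0, no net growth; 0 to -100, cell death. Compounds scoring below 10 were considered active.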 Activity calls are given as the source filed them.

Assays:
Test in all cases: NCI-60 one-dose screen, 48 h (100 = growth as untreated, 0 = no growth, -100 = all killed)
Settings in all cases: 10 µM unless noted
[1] = tested on: SK-MEL-2 melanoma
[2] = tested on: EKVX NSCLC
[3] = tested on: SN12C renal
[4] = tested on: UO-31 renal
[5] = tested on: TK-10 renal
[6] = tested on: ACHN renal
[7] = tested on: CAKI-1 renal
[8] = tested on: A498 renal
[9] = tested on: MOLT-4 leukemia
[10] = tested on: SR leukemia
[11] = tested on: RPMI-8226 leukemia
[12] = tested on: OVCAR-8 ovarian
[13] = tested on: OVCAR-4 ovarian
[14] = tested on: SK-OV-3 ovarian
[15] = tested on: IGROV1 ovarian
[16] = tested on: OVCAR-3 ovarian
[17] = tested on: HS 578T breast
[18] = tested on: NCI/ADR-RES ovarian
[19] = tested on: CCRF-CEM leukemia
[20] = tested on: OVCAR-5 ovarian

Structure (SMILES)	growth [1]	growth [2]	growth [3]	growth [4]	growth [5]	growth [6]	growth [7]	growth [8]	growth [9]	growth [10]	growth [11]	growth [12]	growth [13]	growth [14]	growth [15]	growth [16]	growth [17]	growth [18]	growth [19]	growth [20]
O=C1c2ccccc2C(=O)N1/N=C/c1ccc2c(c1)OCO2	95.1% (inactive)	116% (inactive)	86.3% (inactive)	81.2% (inactive)	102% (inactive)	94.2% (inactive)	110% (inactive)	81.4% (inactive)	86.3% (inactive)	82% (inactive)	88.5% (inactive)	100% (inactive)	113% (inactive)	97.5% (inactive)	101% (inactive)	108% (inactive)	78.7% (inactive)	110% (inactive)	–	–
O=[N+]([O-])c1ccc(-n2[nH]nnc2=S)cc1	109% (inactive)	101% (inactive)	94% (inactive)	80.5% (inactive)	116% (inactive)	102% (inactive)	95.6% (inactive)	–	102% (inactive)	92.1% (inactive)	102% (inactive)	107% (inactive)	92% (inactive)	103% (inactive)	91.3% (inactive)	110% (inactive)	104% (inactive)	106% (inactive)	106% (inactive)	102% (inactive)
Cc1ncsc1CCO	96.1% (inactive) and 107% (inactive)	112% (inactive) and 99.6% (inactive)	109% (inactive) and 96.6% (inactive)	95.7% (inactive) and 89.7% (inactive)	103% (inactive) and 89.4% (inactive)	107% (inactive)	101% (inactive)	–	105% (inactive) and 116% (inactive)	104% (inactive) and 111% (inactive)	106% (inactive) and 122% (inactive)	104% (inactive) and 97% (inactive)	120% (inactive) and 116% (inactive)	–	124% (inactive) and 107% (inactive)	124% (inactive) and 93.9% (inactive)	110% (inactive) and 101% (inactive)	108% (inactive) and 102% (inactive)	39.9% (inactive) and 121% (inactive)	103% (inactive)
O=S(=O)(Nc1ccccc1)C1CCCCC1	103% (inactive)	104% (inactive) and 97.2% (inactive)	94.9% (inactive) and 120% (inactive)	77.2% (inactive) and 88.3% (inactive)	–	110% (inactive) and 103% (inactive)	86.5% (inactive) and 98.7% (inactive)	104% (inactive) and 95.9% (inactive)	83% (inactive) and 92.4% (inactive)	92.1% (inactive) and 90.5% (inactive)	93.9% (inactive) and 106% (inactive)	110% (inactive) and 108% (inactive)	108% (inactive) and 117% (inactive)	107% (inactive) and 103% (inactive)	105% (inactive) and 127% (inactive)	111% (inactive) and 104% (inactive)	–	112% (inactive) and 105% (inactive)	105% (inactive)	107% (inactive) and 104% (inactive)
CC1(C)[C@@H](OC(=O)CCC(=O)O)CC[C@]2(C)[C@H]3C(=O)C=C4[C@@H]5C[C@@](C)(C(=O)O)CC[C@]5(C)CC[C@@]4(C)[C@]3(C)CC[C@@H]12	107% (inactive) and -59.9% (active)	107% (inactive) and -33.4% (active)	102% (inactive) and -19.1% (active)	–	104% (inactive) and -36.8% (active)	103% (inactive) and -79.6% (active)	100% (inactive) and -30.4% (active)	112% (inactive) and -65.7% (active)	88.3% (inactive) and -35% (active)	94.3% (inactive) and -13% (active)	104% (inactive) and -42.2% (active)	106% (inactive) and -14.1% (active)	87.9% (inactive) and -0.335% (active)	102% (inactive) and -64.1% (active)	105% (inactive) and -35.8% (active)	99.7% (inactive) and -94% (active)	112% (inactive) and -12.9% (active)	107% (inactive) and -0.161% (active)	92.6% (inactive) and -37.2% (active)	104% (inactive) and -74.9% (active)
COc1ccccc1NC(=O)OCC#CCOC(=O)Nc1ccccc1OC	95.2% (inactive) and 95% (inactive)	99% (inactive) and 96.1% (inactive)	107% (inactive) and 92.4% (inactive)	71.4% (inactive) and 80.2% (inactive)	–	104% (inactive) and 100% (inactive)	94.3% (inactive) and 88.6% (inactive)	87.5% (inactive) and 92.8% (inactive)	72.4% (inactive)	88% (inactive) and 61.5% (inactive)	90.2% (inactive) and 72.3% (inactive)	106% (inactive) and 97.6% (inactive)	99.2% (inactive) and 94% (inactive)	104% (inactive) and 94.8% (inactive)	108% (inactive) and 83.5% (inactive)	127% (inactive) and 86.4% (inactive)	99.7% (inactive) and 76.3% (inactive)	98.7% (inactive) and 92.7% (inactive)	83.1% (inactive) and 91.5% (inactive)	98.9% (inactive) and 98.3% (inactive)
CCOc1ccc2nc3cc(N)ccc3c(N)c2c1	20% (inactive) and 24.6% (inactive)	57.3% (inactive) and 80% (inactive)	18.5% (inactive)	74.9% (inactive) and 63% (inactive)	117% (inactive) and 122% (inactive)	90% (inactive) and 83.7% (inactive)	100% (inactive) and 108% (inactive)	–	34.9% (inactive) and 25.3% (inactive)	–	113% (inactive) and 86.4% (inactive)	28.9% (inactive) and 29.6% (inactive)	56.6% (inactive) and 49.2% (inactive)	61% (inactive) and 76.5% (inactive)	–	35.3% (inactive) and 22.8% (inactive)	28.8% (inactive)	88.4% (inactive) and 71.8% (inactive)	68.5% (inactive) and 54.2% (inactive)	94.1% (inactive) and 99.6% (inactive)
Cc1cc(O)c(C(C)C)cc1S(=O)(=O)O (tested in a mixture with another compound)	99.6% (inactive) and 54% (inactive) and 112% (inactive)	93.2% (inactive) and 29.5% (inactive)	92.4% (inactive) and 22.6% (inactive) and 102% (inactive)	90.7% (inactive) and -18.5% (active) and 77.4% (inactive)	–	91.8% (inactive) and 10.8% (inactive) and 92.4% (inactive)	67.7% (inactive) and 12.1% (inactive) and 74.4% (inactive)	103% (inactive) and -18.3% (active) and 112% (inactive)	118% (inactive) and 9.88% (active) and 107% (inactive)	109% (inactive) and -17.3% (active) and 92.1% (inactive)	88.4% (inactive) and -13.4% (active) and 99.5% (inactive)	97.7% (inactive) and 13.6% (inactive) and 97.5% (inactive)	89.5% (inactive) and 100% (inactive)	–	–	109% (inactive) and -20.4% (active) and 107% (inactive)	95.3% (inactive) and -15.9% (active) and 103% (inactive)	95.3% (inactive) and 2.8% (active) and 111% (inactive)	94.5% (inactive) and 16.4% (inactive)	80.8% (inactive) and 28.3% (inactive) and 101% (inactive)
O=CC(O)C(O)C(O)CO (stereo unspecified)	-27.3% (active)	114% (inactive)	95.5% (inactive) and 109% (inactive)	–	125% (inactive) and 107% (inactive)	98.7% (inactive) and 98.1% (inactive)	106% (inactive) and 117% (inactive)	94.8% (inactive) and 109% (inactive)	122% (inactive) and 87.4% (inactive)	109% (inactive) and 89.6% (inactive)	81.9% (inactive) and 122% (inactive)	110% (inactive) and 106% (inactive)	101% (inactive) and 114% (inactive)	116% (inactive) and 101% (inactive)	105% (inactive)	106% (inactive)	98.4% (inactive) and 106% (inactive)	-41.1% (active) and 106% (inactive)	–	57.6% (inactive) and 97.7% (inactive)
NC(=O)C1CC2C=CC1C2 (stereo unspecified)	98.6% (inactive) and 112% (inactive)	102% (inactive) and 94.7% (inactive)	103% (inactive) and 99.6% (inactive)	–	120% (inactive) and 117% (inactive)	101% (inactive) and 95.3% (inactive)	76.1% (inactive) and 69.2% (inactive)	112% (inactive) and 89.4% (inactive)	103% (inactive) and 102% (inactive)	112% (inactive) and 105% (inactive)	144% (inactive) and 87.5% (inactive)	97% (inactive) and 95.1% (inactive)	107% (inactive) and 120% (inactive)	–	70.1% (inactive) and 87.3% (inactive)	93.2% (inactive) and 106% (inactive)	110% (inactive) and 94.3% (inactive)	108% (inactive) and 102% (inactive)	118% (inactive) and 96.2% (inactive)	89.8% (inactive) and 95.3% (inactive)
